# Laboratory results as given in PubChem BioAssay.
# Values joined by “and” are separate entries in the source; they are usually repeats but may differ in a detail not shown here. Equal values may be shown once. Active and inactive are the calls of the source. Cut-off read from the data, not from the text of the source, unless noted: active = inhibition above about 80%; inactive = the rest.
# Key:
# [1] = sensitizers of A549 cells to miR-34 induction, primary screen, imaging, A549 dox-inducible miR-34, nuclei and caspase counts (AID 1347080;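 active = compounds whose cell count with miR-34 switched on is under 0.7 times the count with it off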); settings: A549 miR-34 inducible, Hoechst nuclei count, 48 h
# [2] = survival rescue of mitochondrial mutant cells in low glucose, primary screen, MELAS cybrids, Rieske KO mouse fibroblasts, CellTiter-Glo (AID 1508586;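 active = mean z-score across replicates of 1.96 or higher in either the MELAS or the Rieske mutant cell line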;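 note: z relative to plate mean and SD of compound and empty wells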)
# [3] = LFS_MB_P medulloblastoma growth inhibition, cell-based, chromothripsis tumors, cisplatin or BGB combos (AID 1671449); settings: LFS_MB_P medulloblastoma cells;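 note: cells exposed for 96 hours; 0% = vehicle DMSO and 100% = killing by high DMSO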
# [4] = HDN33 neuroblastoma growth inhibition, cell-based, chromothripsis tumors, cisplatin or BGB combos (AID 1671450); settings: HDN33 neuroblastoma cells, stronger effect = higher value;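 note: cells exposed to compound for four days; 0% = vehicle DMSO and 100% = cell killing by high DMSO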
# [5] = ICB984 medulloblastoma cell growth inhibition, synergistic combos for chromothripsis tumors, cisplatin or BGB combos (AID 1671451; call rule not given here;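 note: cells exposed for 96 hours before readout; 0% = vehicle DMSO and 100% = killing by high DMSO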); settings: ICB984 medulloblastoma cells, drug combinations, stronger effect = higher value
# [6] = LFS_MB_1R medulloblastoma cell growth inhibition, synergistic combos for chromothripsis tumors, cisplatin or BGB combos (AID 1671452); settings: LFS_MB_1R medulloblastoma cells, stronger effect = higher value;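 note: cells exposed for 96 hours before readout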
# [7] = HTB85 osteosarcoma cell growth inhibition, synergistic combos for chromothripsis tumors, BGB or cisplatin IC20 combos (AID 1671453); settings: HTB85 osteosarcoma cells, drug combinations, stronger effect = higher value;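 note: cells exposed for 96 hours before readout; 0% = vehicle DMSO and 100% = high DMSO killing control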
# [8] = CRL2098 osteosarcoma cell growth inhibition, synergistic combos for chromothripsis tumors, BGB or cisplatin IC20 combos (AID 1671454); settings: CRL2098 osteosarcoma cells, drug combinations, stronger effect = higher value;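 note: cells exposed for 96 h before readout; 0% = vehicle DMSO and 100% = killing by high DMSO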
# [9] = HD-MB03 medulloblastoma cell growth inhibition, synergistic combos for chromothripsis tumors, BGB or cisplatin IC20 combos (AID 1671455; in the data active = inhibition above about 83%;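 note: 0% = vehicle DMSO and 100% = high DMSO as cytotoxic control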); settings: HD-MB03 medulloblastoma cells, stronger effect = higher value
# [10] = UWB1.289 ovarian carcinoma cell growth inhibition, synergistic combos for chromothripsis tumors, BGB or cisplatin combos (AID 1671456); settings: UWB1.289 ovarian carcinoma cells, stronger effect = higher value;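 note: cells exposed to compound for four days; 0% = vehicle DMSO and 100% = killing by high DMSO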
# [11] = LFS_MB_2R medulloblastoma cell growth inhibition, synergistic combos for chromothripsis tumors, cisplatin combos (AID 1671457); settings: LFS_MB_2R medulloblastoma cells, stronger effect = higher value;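 note: cells exposed to compound for four days before readout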
# [12] = MDA-MB-436 breast carcinoma cell growth inhibition, synergistic combos for chromothripsis tumors, BGB or cisplatin combos (AID 1671458; call rule not given here;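 note: cells exposed for 96 hours; 0% = vehicle DMSO and 100% = killing by high DMSO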); settings: MDA-MB-436 breast carcinoma growth inhibition, drug combinations, stronger effect = higher value
# [13] = UWB1.289_BRCA1 ovarian cancer growth, cell-based, BGB or cisplatin combinations (AID 1671459); settings: UWB1.289 BRCA1 ovarian carcinoma, drug combinations, stronger effect = higher value
# [14] = human astrocyte viability loss, single and combined drugs, cytotoxicity control for chromothriptic childhood tumor combination screen, cell-based, BGB or cisplatin IC20 combos (AID 1671460); settings: Human astrocytes, drug combinations, stronger effect = higher value;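 note: cells exposed to compounds for 96 hours before viability readout; 0% = vehicle and 100% = killing control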
# [15] = growth inhibition of BT084 medulloblastoma cells, cell-based, ICGC_MB145, cisplatin and BGB IC40 combos (AID 1671461); settings: drug combinations, stronger effect = higher value;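 note: cells exposed to drugs for 96 hours; 0% = vehicle DMSO and 100% = high DMSO full killing control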
# [16] = growth inhibition of RCMB18 medulloblastoma cells, cell-based, cisplatin and BGB IC40 combos (AID 1671462); settings: stronger effect = higher value;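 note: cells exposed to compound for four days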
# [17] = growth inhibition of CRL1545 osteosarcoma cells, cell-based, cisplatin and BGB IC20 combos (AID 1671464); settings: stronger effect = higher value;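 note: cells exposed to compound for 96 hours before readout; 0% = vehicle DMSO and 100% = high DMSO killing control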
# [18] = measured here: combination with BGB IC40, at 0.05 µM
# [19] = measured here: with BGB IC20 combination, at 0.5 µM
# [20] = measured here: with cisplatin IC20 combination, at 0.5 µM
# [21] = measured here: combination with cisplatin, at 0.5 µM
# [22] = measured here: combination with cisplatin, at 5 µM
structure (smiles),measurement,setting,value
CCCCN(Cc1ccc(C(=O)NO)cc1)C(=O)Nc1ccccc1,fold change,"[1]; stronger effect = lower value, cell number ratio, induced over uninduced",0.983 (inactive)
same,fold change,[1]; measured here: relative caspase fold change +Dox/-Dox,0.418
same,cell count,"[1]; measured here: total cells with miR-34 induction, stronger effect = lower value",4530
same,cell count,[1]; measured here: total cells without miR-34 induction,4600
same,z-score,"[2]; MELAS cybrid survival, CellTiter-Glo 48 h, stronger effect = higher value",-0.565 (inactive)
same,z-score,"[2]; Rieske KO mouse fibroblast survival, CellTiter-Glo 72 h",1.2
same,inhibition,"[3]; at 0.5 µM, stronger effect = higher value",-20% (inactive) and -3.97% (inactive)
same,inhibition,"[3]; measured here: combination with BGB IC20, at 0.005 µM",-3.67% and 7.55%
same,inhibition,"[3]; measured here: combination with BGB IC40, at 0.005 µM",4.04% and -3.84%
same,inhibition,[3]; [18],40.8% and 5.09%
same,inhibition,"[3]; measured here: combination with cisplatin, at 0.5 µM, stronger effect = higher value",-30.1% and 27.1%
same,inhibition,"[3]; measured here: combination with cisplatin, at 5 µM, stronger effect = higher value",80.5% and 81.8%
same,inhibition,"[4]; BGB combo, at 5 µM",53.8% and 40.9%
same,inhibition,[4]; at 0.5 µM,23.8% (inactive) and 15.6% (inactive)
same,inhibition,"[4]; cisplatin combo, at 5 µM",52.4% and 49.4%
same,inhibition,[4]; [19],24.6% and 6.38%
same,inhibition,[4]; [20],17.1% and 28%
same,inhibition,"[4]; single agent, at 5 µM",52.1% and 51.6%
same,inhibition,"[5]; BGB IC20 combo, at 0.005 µM",-10.6% and 8.62%
same,inhibition,"[5]; BGB IC40 combo, at 0.005 µM",-48.5% and 3.88%
same,inhibition,"[5]; BGB IC40 combo, at 0.05 µM",19.3% and 30.6%
same,inhibition,[5]; at 0.5 µM,-22.3% (inactive) and 1.78% (inactive)
same,inhibition,"[5]; cisplatin combo, at 0.05 µM",16.1% and 28.6%
same,inhibition,"[5]; cisplatin combo, at 0.5 µM",-41.9% and 10.4%
same,inhibition,"[5]; cisplatin combo, at 5 µM",-6.73% and -20.8%
same,inhibition,"[5]; measured here: 5 uM single agent, at 5 µM",-6.18% and 2.93%
same,inhibition,[6]; at 0.5 µM,-0.52% (inactive) and 4.37% (inactive)
same,inhibition,[6]; [18],-26.5% and -6.78%
same,inhibition,[6]; [21],3.43% and 2.01%
same,inhibition,[6]; [22],21.2% and 8.3%
same,inhibition,[7]; at 0.5 µM,19.9% (inactive) and 9.96% (inactive)
same,inhibition,"[7]; measured here: with BGB IC20, at 0.5 µM",8.29% and 2.56%
same,inhibition,"[7]; measured here: with BGB IC20, at 5 µM",37.9% and 32.7%
same,inhibition,"[7]; measured here: with cisplatin IC20, at 0.5 µM",24.2% and 15.2%
same,inhibition,"[7]; measured here: with cisplatin IC20, at 5 µM",61.3% and 51.1%
same,inhibition,"[7]; single agent, at 5 µM",64% and 41.2%
same,inhibition,[8]; at 0.5 µM,-11.3% (inactive) and -33.3% (inactive)
same,inhibition,"[8]; measured here: combination with BGB at IC20, at 0.5 µM",5.14% and -65%
same,inhibition,"[8]; measured here: combination with cisplatin at IC20, at 0.5 µM",14.3% and -15.5%
same,inhibition,[9]; at 0.5 µM,14.8% (inactive) and 3.61% (inactive)
same,inhibition,"[9]; measured here: combo with BGB at IC20, at 0.5 µM",8.17% and 6.08%
same,inhibition,"[9]; measured here: combo with cisplatin at IC20, at 0.5 µM",19.9% and -1.69%
same,inhibition,[10]; at 0.5 µM,11.9% (inactive) and 3.45% (inactive)
same,inhibition,"[10]; measured here: inhibition with BGB combination, at 0.05 µM",1.66% and 3.63%
same,inhibition,"[10]; measured here: inhibition with cisplatin combination, at 0.05 µM",-1.43% and -3.86%
same,inhibition,[11]; at 0.5 µM,-2.85% (inactive) and 5.34% (inactive)
same,inhibition,[11]; [21],10.6% and 13.6%
same,inhibition,[11]; [22],66.3% and 45%
same,inhibition,[12]; at 0.5 µM,2.63% (inactive) and 5.38% (inactive)
same,inhibition,"[12]; measured here: BGB combination, at 0.5 µM",-2.67% and 11.6%
same,inhibition,"[12]; measured here: BGB combination, at 5 µM",10.7% and 17.3%
same,inhibition,"[12]; measured here: cisplatin combination, at 0.5 µM",0.872% and -0.512%
same,inhibition,"[12]; measured here: cisplatin combination, at 5 µM",26% and 22.1%
same,inhibition,"[13]; BGB combination, concentration series, at 5 µM",53.9% and 55%
same,inhibition,[13]; at 0.5 µM,11.3% (inactive) and 5.83% (inactive)
same,inhibition,"[13]; cisplatin combination, concentration series, at 5 µM",64.1% and 65%
same,inhibition,[14]; at 0.5 µM,12.4% (inactive) and -2.38% (inactive)
same,inhibition,"[14]; measured here: combo with BGB IC20, at 0.5 µM",32.5% and 11.7%
same,inhibition,"[14]; measured here: combo with cisplatin IC20, at 0.5 µM",10.7% and -23.3%
same,inhibition,[15]; at 0.5 µM,4.6% (inactive) and 18.3% (inactive)
same,inhibition,"[15]; cisplatin combination, at 0.5 µM",19.3% and 17.8%
same,inhibition,"[15]; cisplatin combination, at 5 µM",71.8% and 68.9%
same,inhibition,"[15]; measured here: BGB IC40 combination 0.05 uM, at 0.05 µM",-5.38% and 25.6%
same,inhibition,"[15]; single agent, at 5 µM",45.6% and 57.8%
same,inhibition,[16]; at 0.5 µM,12.4% (inactive) and 19.2% (inactive)
same,inhibition,"[16]; cisplatin combo, at 5 µM",43.7% and 48.5%
same,inhibition,"[16]; measured here: BGB IC40 combination, at 0.05 µM",-4.7% and 0.072%
same,inhibition,[16]; [21],39% and 19%
same,inhibition,"[16]; single agent, at 5 µM",15.2% and 39.4%
same,inhibition,[17]; at 0.5 µM,-6.16% (inactive) and 6.99% (inactive)
same,inhibition,[17]; [19],-21.4% and 15.9%
same,inhibition,[17]; [20],1.44% and 0.349%
same,inhibition,"[17]; single agent, at 0.05 µM",-0.576% and -13%
same,inhibition,"[17]; single agent, at 5 µM",32.4% and 24.1%
